The values below come from the supplement of paper PMC7411054.

Each structure is given as a SMILES string. Counter-ions that a name gives are not always drawn.

Holding throughout (test): lowest phenotypically active concentration; higher = less potent
Details in all cases: treatment time: 24 h

One test concerns A549-TUBA1B-RELA. A digest of the protocol:
(§1)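 Phenotypic activity depended on meeting both a deviation and a reproducibility criterion. The fifteen gene-edited A549, HepG2 and WPMY1 reporter lines were treated at 0.3, 1, 3 or 9 µM for 24 h, four wells each, then imaged live with features normalised to solvent control wells. Deviation required ≥3 of 4 wells past the 95th percentile of control Euclidean distances, and reproducibility a median replicate Pearson correlation above the 95th percentile of non-replicates.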

The subject of the next test is HepG2-CANX-COX4. A digest of the protocol:
as §1

Another test concerns WPMY1-CANX-COX4. A digest of the protocol:
as §1

A further test deals with HepG2-GM130-SQSTM1. The method in brief: as §1
In another test the test system is HepG2-TP53BP1-CLTA. A digest of the protocol:
as §1

In another test the test system is HepG2-TUBA1B-RELA. The method in brief: as §1
Another test relates to WPMY1-TP53BP1-CLTA. A digest of the protocol: as §1
Another test concerns WPMY1-TUBA1B-RELA. A digest of the protocol: as §1

For `CN1C(=O)/C(=C2/Nc3ccccc3/C2=N/O)c2ccc(Br)cc21`, the “lowest phenotypically active concentration” value is no more than 0.3 µM in the test on A549-TUBA1B-RELA, 3 µM in the test with HepG2-CANX-COX4 and 9 µM in the test with WPMY1-CANX-COX4.

`O=c1cc(N2CCOCC2)oc2c(-c3cccc4c3sc3ccccc34)cccc12`: the “lowest phenotypically active concentration” value in the test with A549-TUBA1B-RELA is 3 µM; in the test with HepG2-CANX-COX4, 3 µM; with HepG2-GM130-SQSTM1 it was 1 µM; with HepG2-TP53BP1-CLTA, 1 µM; in the test with HepG2-TUBA1B-RELA it was 1 µM; with WPMY1-CANX-COX4, 1 µM. Moreover, the “lowest phenotypically active concentration” value in the test with WPMY1-TP53BP1-CLTA is 3 µM; in the test on WPMY1-TUBA1B-RELA, 9 µM.

As to `Cc1cc2nc(NCCCO)n(CC(=O)c3cc(C(C)(C)C)c(O)c(C(C)(C)C)c3)c2cc1C`, the “lowest phenotypically active concentration” value in the test on A549-TUBA1B-RELA and in the test on HepG2-TUBA1B-RELA was 9 µM in each case.

`CNCCCC12CCC(c3ccccc31)c1ccccc12` [maprotiline]: the “lowest phenotypically active concentration” value in the test on A549-TUBA1B-RELA came out at 3 µM; in the test with HepG2-GM130-SQSTM1 it was 9 µM; in the test with HepG2-TP53BP1-CLTA it was 9 µM; in the test on HepG2-TUBA1B-RELA it was 3 µM; with WPMY1-CANX-COX4, 9 µM; in the test on WPMY1-TP53BP1-CLTA, 9 µM. Also, in the test with WPMY1-TUBA1B-RELA, the “lowest phenotypically active concentration” value was 9 µM.

`O=C1Cc2cc(CCN3CCN(c4nsc5ccccc45)CC3)c(Cl)cc2N1` [ziprasidone]: the “lowest phenotypically active concentration” value with A549-TUBA1B-RELA was 9 µM; with HepG2-GM130-SQSTM1, 3 µM; in the test on HepG2-TP53BP1-CLTA, 9 µM; in the test on HepG2-TUBA1B-RELA it was 3 µM.

On to `CC(CN(C)C)CN1c2ccccc2Sc2ccccc21.CC(CN(C)C)CN1c2ccccc2Sc2ccccc21` (centres undefined) [alimemazine], for which the “lowest phenotypically active concentration” value in the test on A549-TUBA1B-RELA, with HepG2-GM130-SQSTM1, in the test with HepG2-TP53BP1-CLTA, in the test on HepG2-TUBA1B-RELA and with WPMY1-TUBA1B-RELA was 9 µM each time.

In the case of `O=C(CCCN1CCC(O)(c2ccc(Cl)cc2)CC1)c1ccc(F)cc1` [haloperidol], the “lowest phenotypically active concentration” value in the test with A549-TUBA1B-RELA, in the test with HepG2-GM130-SQSTM1, in the test on HepG2-TP53BP1-CLTA and in the test on HepG2-TUBA1B-RELA was 9 µM throughout.

`Cc1cc(CS(=O)(=O)c2ccccc2)cc(OCc2ccc(CN3CCC[C@@H]3CO)cc2)c1` [PF 543 hydrochloride]: the “lowest phenotypically active concentration” value in the test on A549-TUBA1B-RELA, in the test with HepG2-GM130-SQSTM1 and with HepG2-TP53BP1-CLTA was 9 µM throughout.

`CCN(CCO)CCCC(C)Nc1ccnc2cc(Cl)ccc12` (centres undefined) [hydroxychloroquine]: the “lowest phenotypically active concentration” value in the test with A549-TUBA1B-RELA, with HepG2-GM130-SQSTM1, with HepG2-TUBA1B-RELA, in the test with WPMY1-CANX-COX4 and with WPMY1-TUBA1B-RELA was 9 µM each time.

`CN(C)CCCN1c2ccccc2Sc2ccc(C(F)(F)F)cc21` [triflupromazine]: the “lowest phenotypically active concentration” value in the test on A549-TUBA1B-RELA, in the test on HepG2-TUBA1B-RELA, in the test on WPMY1-CANX-COX4 and with WPMY1-TUBA1B-RELA was 9 µM each time.

With `O=C(NCCN1CCC(n2c(=O)[nH]c3ccccc32)CC1)c1cc2cc(F)ccc2[nH]1`, the “lowest phenotypically active concentration” value in the test on A549-TUBA1B-RELA was found to be 3 µM; with HepG2-CANX-COX4 it was 9 µM; with HepG2-GM130-SQSTM1, 9 µM; in the test with HepG2-TP53BP1-CLTA it was 9 µM; in the test with HepG2-TUBA1B-RELA, 9 µM; with WPMY1-CANX-COX4, 9 µM. The “lowest phenotypically active concentration” value in the test on WPMY1-TP53BP1-CLTA and in the test with WPMY1-TUBA1B-RELA was 9 µM in each case.

On to `CN(C)CCCN1c2ccccc2CCc2ccc(Cl)cc21` [clomipramine], for which the “lowest phenotypically active concentration” value in the test on A549-TUBA1B-RELA, with HepG2-TP53BP1-CLTA, in the test on HepG2-TUBA1B-RELA, in the test with WPMY1-CANX-COX4, with WPMY1-TP53BP1-CLTA and in the test on WPMY1-TUBA1B-RELA was 9 µM in each case.

For the molecule `c1ccc(CN(CC2=NCCN2)c2ccccc2)cc1` [antazoline], the “lowest phenotypically active concentration” value with A549-TUBA1B-RELA turned out to be 9 µM.

On to `CNCCCN1c2ccccc2CCc2ccccc21` [desipramine], for which the “lowest phenotypically active concentration” value in the test on A549-TUBA1B-RELA, in the test on HepG2-TUBA1B-RELA and in the test on WPMY1-TUBA1B-RELA was 9 µM throughout.

Take `Cc1c(O)cccc1C(=O)N[C@@H](CSc1ccccc1)[C@H](O)CN1C[C@H]2CCCC[C@H]2C[C@H]1C(=O)NC(C)(C)C` [nelfinavir]: the “lowest phenotypically active concentration” value in the test with A549-TUBA1B-RELA was 9 µM; in the test on HepG2-CANX-COX4, 3 µM; in the test on HepG2-GM130-SQSTM1, 9 µM; in the test with HepG2-TUBA1B-RELA, 9 µM; in the test on WPMY1-CANX-COX4 it was 9 µM; with WPMY1-TUBA1B-RELA it was 9 µM.

For the molecule `COc1cc2c(cc1OCCCN1CCCC1)N=C(N)C21CCC1`, the “lowest phenotypically active concentration” value with A549-TUBA1B-RELA amounted to 9 µM.

For `CN(C)CC(O)Cn1c2ccc(Br)cc2c2cc(Br)ccc21` (centres undefined) [Wiskostatin], the “lowest phenotypically active concentration” value was 1 µM in the test on A549-TUBA1B-RELA; 9 µM with HepG2-CANX-COX4; 3 µM with HepG2-GM130-SQSTM1; 3 µM with HepG2-TP53BP1-CLTA; 3 µM in the test with HepG2-TUBA1B-RELA; 3 µM in the test on WPMY1-CANX-COX4. Also, the “lowest phenotypically active concentration” value was 9 µM in the test with WPMY1-TP53BP1-CLTA and 3 µM in the test with WPMY1-TUBA1B-RELA.

For the molecule `CC1=C(/C=C/C(C)=C\C=C\C(C)=C\C(=O)O)C(C)(C)CCC1` [tretinoin], the “lowest phenotypically active concentration” value with A549-TUBA1B-RELA was 3 µM; with HepG2-CANX-COX4, no more than 0.3 µM; in the test with HepG2-GM130-SQSTM1, 9 µM; with WPMY1-CANX-COX4 it was 1 µM; in the test with WPMY1-TP53BP1-CLTA, 1 µM; with WPMY1-TUBA1B-RELA it was 3 µM.
